# BAZ2B inh: inhibitors of human BAZ2B bromodomain; hit rate 4.4% among 360,000; AID 504333; AlphaScreen BAZ2B-H3K14Ac peptide displacement; Potency, µM (series often up to 114 µM), most hits filed as inhibitors; further: nearly all actives have a fitted effect of over 60% in size
#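 AlphaScreen luminescence quantifies BAZ2B engagement of H3K14Ac peptide; the protein and biotinylated peptide are both at 50 nM final, buffer PBS pH 7.4 with 0.01% Tween-20, all steps at room temperature.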
# JMJD2A Tudor: blocks the human JMJD2A Tudor domain | O75164 | AlphaScreen JMJD2A-Tudor / H3K4me3 peptide binding | Potency, µM (top dose mostly 114 µM), hits mostly inhibitors | hit rate 4.4% among 390,000; further: nearly all actives have a fitted effect of over 50% in size
# PLK1 PBD block: PLK1 (human) polo-box domain binding inhibition; Potency, µM, most hits filed as inhibitors; Plk1 PBD binding of FITC phosphopeptide, fluorescence polarization; P53350; hit rate 2.8% among 360,000; further: series mostly up to about 57 µM; nearly all actives have a fitted effect of over 65% in size
# PI5P4K alpha inh: PI5P4K alpha (human) kinase inhibition. P48426. PI5P4Kalpha enzyme, ADP-Glo luminescence, 60 min; hits give low values. max response, %. hit rate 1.2% among 330,000; active means max response of -50% or lower; inconclusive means between -30% and -50%; inactive means -30% or higher; further: value at the top dose of about 77 µM
#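 Compounds were pin-transferred onto PI5P4Kalpha and substrate in HEPES pH 7.4 buffer with EGTA, CHAPS and 5% DMSO. ATP (5 microM final) started the reaction, which ran 60 minutes at room temperature before ADP-Glo detection.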
# G9a inh: blocks human histone lysine methyltransferase G9a; G9a H3K9 monomethylation, AlphaScreen, 2 h; Potency, µM (titrated, usually from 102 µM), actives largely listed as inhibitors; hit rate 8.8% among 350,000; AID 504332; further: nearly all actives have a fitted effect of over 75% in size
#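 G9a (20 nM) preincubated 15 min RT with compounds, then 500 nM biotinylated H3K9 peptide and 20 uM SAM added; 2 h RT reaction. Monomethyl-H3K9 product detected by AlphaScreen with anti-H3K9me1 antibody, streptavidin donor and anti-rabbit IgG acceptor beads.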
# HP1b chromo inh: blocks HP1-beta chromodomain binding to methylated histone tails. P83916. AlphaScreen HP1-beta / biotin-H3K9me3 peptide binding. Potency, µM (titrated, usually from 114 µM), hits mostly inhibitors. hit rate 0.56% among 390,000. AID 540317; further: nearly all actives have a fitted effect of over 70% in size
#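 HP1-beta protein (50 nM final) preincubated 30 min at room temperature with biotinylated H3(1-18)K9me3 peptide (50 nM) in PBS pH 7.4, 0.01% Tween-20, then compound added for 30 min. AlphaScreen streptavidin donor/nickel chelate acceptor beads (10 ug/mL final), 30 min dark, luminescence read.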
# Numbers stand for hits; – = inactive; ? = inconclusive; · = no result shown; ! = a repeat was not active; [ ] = dose if it differs, or a comment. Compounds with a hit are over-represented: about 12% of the library has one in this group of screens. Unless noted, the call rests on the fitted dose curve; in most records, active means well fitted curve in the direction sought with a large enough effect; inconclusive means small, poorly fitted or top-dose-only effect, or another doubt; inactive means no such curve, though single readings can be large; an effect the other way counts as inactive or inconclusive.
SMILES,BAZ2B inh,JMJD2A Tudor,PLK1 PBD block,PI5P4K alpha inh,G9a inh,HP1b chromo inh
Cc1ccc(CNc2ccc3c(c2)OCO3)cc1,50.1µM,44.7µM,–,·,?,–
COc1ccc(-c2coc3c(C(=O)NCC4CCOCC4)cccc23)c(C)c1,·,·,–,–,·,·
CCN(CC(=O)NCc1ccc(Cl)cc1)C(=O)c1ccc(C#N)cc1,–,–,–,–,40µM,–
Cc1ccc(C(=O)NCC(=O)OC(C)C(=O)Nc2ccccc2[N+](=O)[O-])s1 (configuration not stated),·,–,–,–,·,–
COc1cc(OC)cc(C(=O)NCC2CCCN(Cc3cccc(C(C)=O)c3)C2)c1 (configuration not stated),?,–,–,–,–,–
COc1ccccc1NC(=O)c1sc2cccc(Cl)c2c1Cl,–,–,·,·,–,–
O=C(CSc1n[nH]c(=O)[nH]c1=O)N1CCCCCC1,–,–[11.4 µM],27µM,–,·,?
Nc1cccc(-c2nnc3n2CCCCC3)c1,–,?,16.8µM,–,–,–
CCN(CC)CCN1C(=O)C(=O)/C(=C(/O)c2c(C)[nH]c(C(=O)OC)c2C)C1c1ccc(OC)cc1 (configuration not stated),–,–,–,–,79µM,–
CC1(c2nnnn2Cc2ccccc2)CCC(=O)N1Cc1ccc(F)cc1 (configuration not stated),·,·,–,–,·,·
CC(=O)C1=C(C)OC(N)=C(C#N)C1c1cccc2ccccc12 (configuration not stated),–,–,–,–,·,–
COc1ccc(S(=O)(=O)Nc2cc(SCC(=O)O)c(O)c3ccccc23)cc1,39.8µM,20µM,1.5µM,-51.2,2µM,12.6µM
Cc1[nH]c2ccccc2c1/C=C(\C#N)C(=O)NCc1ccccc1,–,–,–,–,–,–
NCCCCN,·,·,·,·,50µM!,·
CCOc1ccc(CC(=O)NNC(=S)NC2CCCCC2)cc1OCC,–,–,–,–,–,–
Cc1cccc(NC(=O)C2CCCN(S(=O)(=O)c3c(C)noc3/C=C/N(C)C)C2)c1C (configuration not stated),–,–,·,·,–,–
Cc1ccc(-c2noc(C3CCCN(S(=O)(=O)c4ccc5ccccc5c4)C3)n2)o1 (configuration not stated),–,–,–,·,35.5µM,–
CCn1c(OC)nc2c1c(=O)n(C)c(=O)n2C,–,–,–,–,·,–
COC(=O)c1ccc(O)c(Sc2cc(C(=O)OC)ccc2O)c1,–,–,?,–,10µM,–
C/C(CC1CC(C)OC1=O)=N\NC(N)=S (configuration not stated),?,?,–,–,35µM,–
O=C(CSc1ccc2nnc(-c3ccc(F)cc3)n2n1)NCC1CCCO1 (configuration not stated),–,–,–,·,20µM,–
COc1ccc(CC(=O)N2CCc3cc(OC)c(OC)cc3C2COc2ccc(OC)cc2)cc1 (configuration not stated),–,?,·,·,?,–
CSCCC(NS(=O)(=O)c1ccc2c(c1)oc(=O)n2C)C(=O)NCCc1ccc(C)cc1 (configuration not stated),–,–,·,·,–,–
CCC(C)N1C(=O)N(C)C2NC(=O)NC21 (configuration not stated),–,–,27µM,–,·,–
O=C(CCN1CCc2ccccc2CC1)c1ccc2c(c1)OCCO2,–,?,13µM,·,2.2µM,–
SMILES,BAZ2B inh,JMJD2A Tudor,PLK1 PBD block,PI5P4K alpha inh,G9a inh,HP1b chromo inh
O=c1cc(O)nc(-c2ccccc2)s1,–,–,?,–,44.7µM,–
COc1cc(C(=O)NC2CCCc3ccccc32)cc(OC)c1OC (configuration not stated),–,–,–,–,–,–
CC(=O)OC[C@H]1O[C@@H](O[C@H]2C[C@]3(C)C(C[C@@H](O)C4C([C@]5(C)CC[C@@H](C(C)(C)O)O5)CC[C@]43C)[C@@]3(C)CC[C@H](O)C(C)(C)C23)[C@H](O[C@@H]2O[C@@H](C)[C@H](O)[C@@H](O)[C@H]2O)[C@@H](O)[C@@H]1O (some centres not stated),·,–,–,–,·,–
CCN(CC)P(=O)(Nc1cccc(C(F)(F)F)c1)c1ccc(N(C)C)cc1NC(=O)c1ccco1 (configuration not stated),?,?,–,–,32µM,–
O=C1c2oc3ccc(F)cc3c(=O)c2C(c2ccncc2)N1CCN1CCOCC1 (configuration not stated),–,·,·,·,50µM,·
Cn1c(CSCc2ccc(Cl)cc2Cl)n[nH]c1=S,–,–,–,–,·,–
O=C(CCCN1C(=O)/C(=C/c2ccccc2Cl)SC1=S)NNC(=O)c1ccccc1Cl,–,–,–,–,–,–
COCCn1c(C)cc(O)c(C(c2ccc(Cl)cc2)N2CCCCC2)c1=O (configuration not stated),–,–,·,·,?,–

# Screening data (PubChem)
